# Assay results as given in PubChem BioAssay.
# Records with an inconclusive call do not appear. Activity calls are given as the source filed them. Unless noted, how the calls were made is not given here.
# How the values were obtained:
# [1] = circadian clock period modulators, cell-based, LOPAC library, luminescence reporter (AID 2774); settings: circadian reporter cells, at 7 µM, actives lie on both sides;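 further: values are relative to mean of DMSO wells on each plate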
# [2] = tested on: Hepatitis C virus NS3 helicase; test: HCV NS3 helicase inhibitors, primary screen, biochemical, fluorescence polarization, LOPAC1280 library (AID 687035; in the data active means inhibition above about 37%); settings: Purified HCV NS3 helicase, Cy5-dT15 ssDNA binding fluorescence polarization; stronger effect = higher value; concentration not given here
# [3] = Cy5 fluorescence quenching or enhancement artefacts, artefact control for HCV NS3 helicase inhibitor project, biochemical, LOPAC1280 (AID 687037); settings: Cy5-DNA-NS3h complex fluorescence interference counterscreen
# [4] = phospholipid biosynthesis inhibitors in animal cells, primary screen, cell-based, LOPAC library, screen 4 (AID 1347384); settings: phospholipid biosynthesis inhibition screen, at 10 µM
# [5] = biological target: ATP-dependent translocase ABCB1 (Homo sapiens) (UniProt P08183); test: MDR1 (ABCB1) efflux transporter inhibition, cell-based (AID 377; in the data active means fluorescence slope change above about 50%); settings: MDR1-expressing cells, fluorescent substrate accumulation slope; stronger effect = higher value; concentration not given here
# ATP-dependent translocase ABCB1 (Homo sapiens), sequence (P08183 whole entry, looked up): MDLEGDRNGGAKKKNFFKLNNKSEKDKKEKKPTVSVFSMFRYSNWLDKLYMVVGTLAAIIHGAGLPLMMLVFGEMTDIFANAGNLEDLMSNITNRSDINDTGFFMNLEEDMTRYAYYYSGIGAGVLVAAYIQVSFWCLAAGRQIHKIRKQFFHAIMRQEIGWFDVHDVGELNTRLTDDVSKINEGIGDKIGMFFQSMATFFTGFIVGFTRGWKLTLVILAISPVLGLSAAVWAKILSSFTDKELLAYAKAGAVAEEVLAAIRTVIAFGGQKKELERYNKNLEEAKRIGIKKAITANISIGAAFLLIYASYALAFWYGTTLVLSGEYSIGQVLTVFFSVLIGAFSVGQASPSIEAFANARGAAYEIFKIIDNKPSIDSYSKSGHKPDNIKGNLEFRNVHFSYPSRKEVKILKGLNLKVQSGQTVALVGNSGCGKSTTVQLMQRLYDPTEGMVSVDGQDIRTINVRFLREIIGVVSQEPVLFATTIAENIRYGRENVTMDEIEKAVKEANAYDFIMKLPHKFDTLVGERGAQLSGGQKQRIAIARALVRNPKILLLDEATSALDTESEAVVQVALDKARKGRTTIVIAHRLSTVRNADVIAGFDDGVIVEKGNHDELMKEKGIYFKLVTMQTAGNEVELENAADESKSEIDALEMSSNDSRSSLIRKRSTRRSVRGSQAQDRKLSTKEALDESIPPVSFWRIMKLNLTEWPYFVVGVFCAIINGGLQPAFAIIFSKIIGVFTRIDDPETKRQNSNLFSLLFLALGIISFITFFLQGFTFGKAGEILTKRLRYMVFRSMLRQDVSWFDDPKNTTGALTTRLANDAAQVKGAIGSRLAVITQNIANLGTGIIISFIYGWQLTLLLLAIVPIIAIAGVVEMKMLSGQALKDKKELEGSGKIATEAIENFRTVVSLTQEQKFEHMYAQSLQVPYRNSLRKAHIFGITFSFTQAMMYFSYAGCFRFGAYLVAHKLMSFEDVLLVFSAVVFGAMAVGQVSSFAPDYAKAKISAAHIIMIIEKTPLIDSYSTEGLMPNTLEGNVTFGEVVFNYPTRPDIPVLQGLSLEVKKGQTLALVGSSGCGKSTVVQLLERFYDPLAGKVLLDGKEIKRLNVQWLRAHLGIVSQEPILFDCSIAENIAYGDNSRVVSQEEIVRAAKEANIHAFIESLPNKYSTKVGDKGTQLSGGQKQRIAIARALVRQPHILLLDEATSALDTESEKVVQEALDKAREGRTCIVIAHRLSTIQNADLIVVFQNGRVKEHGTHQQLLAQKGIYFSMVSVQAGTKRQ
# [6] = reducers of polyQ inclusions in PC12 cells, cell-based, NGF-treated PC12, GFPQ80 (AID 1614); settings: PC12 NGF-treated GFP-polyQ80 inclusion reduction;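 further: lower means fewer inclusions and 0 means no inclusions at all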
Structure (SMILES),period change [1],inhibition [2],fluorescence ratio (interference) [3],outcome [4],fluorescence slope change [5],inclusion score [6]
CN(C)CCCN1c2ccccc2Sc2ccc(Cl)cc21,-0.035 h (inactive),-2% (inactive),1 (inactive),inactive,,
OCCN1CCN(CCCN2c3ccccc3Sc3ccc(Cl)cc32)CC1,-0.035 h (inactive),-1% (inactive),1 (inactive),inactive,181% (active),
C=C(CC)C(=O)c1ccc(OCC(=O)O)c(Cl)c1Cl,,,,,85.9% (active),
CCN(CC)CCNC(=O)c1ccc(N)cc1,0.185 h (inactive),-2% (inactive),1 (inactive),inactive,,2
CN(C)CCCN1c2ccccc2CCc2ccccc21,0.07 h (inactive),-7% (inactive),1 (inactive),inactive,,
CC(C)(C)NCC(O)c1cc(O)cc(O)c1 (configuration not stated),0.03 h (inactive),-2% (inactive),1 (inactive),inactive,23.2% (inactive),2
Nc1ccc(S(=O)(=O)c2ccc(N)cc2)cc1,,,,,,2
CC(CN1c2ccccc2Sc2ccccc21)N(C)C (configuration not stated),0.14 h (inactive),-2% (inactive),1 (inactive),inactive,,
Cc1ccc(Cl)c(Nc2ccccc2C(=O)O)c1Cl,0.13 h (inactive),0% (inactive),1 (inactive),inactive,27.6% (inactive),2
CCCNC(=O)NS(=O)(=O)c1ccc(Cl)cc1,0.055 h (inactive),-1% (inactive),1 (inactive),inactive,6.6% (inactive),2
CN(C)C(=O)Oc1ccc[n+](C)c1,0.015 h (inactive),-1% (inactive),1 (inactive),inactive,,2
